A structure can be active in one record and inactive in another. Calls of active or inactive are those of the source. The calls were made as follows: active = hit-call score of the fitted dose curve at least 0.9, where 1 is the maximum; inactive = score below 0.9.

Read-out in assay [1]: Transforming growth factor beta 1 (TGFb1), TGFB1 (gene 7040)
The experiment in a line: BSK_KF3CT_TGFb1: BioMAP Diversity Plus: KF3CT Assay for Transforming growth factor beta 1 (TGFb1) Biomarker Activity (AID 2283072). Particulars: primary human keratinocytes with fibroblasts; actives raise or lower the signal. The procedure, abridged: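 ELISA quantifies TGF-b1 at 24 h post-dose in a primary human skin co-culture of keratinocytes and fibroblasts, with gain or loss judged against DMSO. Parallel SRB total-protein staining flags overt cytotoxicity.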

Read-out in assay [2]: C-C motif chemokine 2 (Homo sapiens) (UniProt P13500)
The experiment in a line: BSK_KF3CT_MCP1: BioMAP Diversity Plus: KF3CT Assay for Monocyte Chemoattractant Protein 1 (MCP1/CCL2) Biomarker Activity (AID 2283073). The following applies: primary human keratinocytes with fibroblasts; actives raise or lower the signal. The procedure, abridged:
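Human keratinocyte plus foreskin fibroblast primary co-culture exposed to chemical for 24 h. MCP-1 levels measured by ELISA. Bidirectional curve fitting relative to DMSO negative control as baseline.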

Read-out in assay [3]: Matrix Metallopeptidase 9 (MMP9), MMP9 (gene 4318)
The experiment in a line: BSK_KF3CT_MMP9: BioMAP Diversity Plus: KF3CT Assay for Matrix Metallopeptidase 9 (MMP9) Biomarker Activity (AID 2283074).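 As to AC50: MMP9 protein level quantified by ELISA in the co-culture.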 The following applies: primary human keratinocytes with fibroblasts; actives raise or lower the signal. The procedure, abridged:
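ELISA read-out of MMP-9 at 24 h post-dosing in a co-culture of human skin keratinocytes and foreskin fibroblasts. Gain or loss of signal was fitted in both directions against DMSO.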

Read-out in assay [4]: urokinase plasminogen activator (uPA), PLAU (gene 5328)
The experiment in a line: BSK_KF3CT_uPA: BioMAP Diversity Plus: KF3CT Assay for urokinase plasminogen activator (uPA) Biomarker Activity (AID 2283075). Particulars: primary human keratinocytes with fibroblasts; actives raise or lower the signal. The procedure, abridged: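 Skin co-culture (keratinocytes + foreskin fibroblasts), human primary; 24 h post-dose; uPA by ELISA; gain/loss fit vs DMSO baseline.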

Read-out in assay [5]: E-selectin (Homo sapiens) (UniProt P16581)
The assay can be described thus: BSK_LPS_Eselectin: BioMAP Diversity Plus: LPS Assay for Eselectin Biomarker Activity (AID 2283077). Particulars: primary human HUVEC with PBMC; actives raise or lower the signal. The procedure, abridged: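 Human umbilical vein endothelial cells co-cultured with peripheral blood mononuclear cells under LPS stimulation; E-selectin measured by ELISA 24 h after chemical dosing. Activity fitted bidirectionally against DMSO as negative control and baseline.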

Read-out in assay [6]: Interleukin-8 (IL8), CXCL8 (gene 3576)
The assay can be described thus: BSK_LPS_IL8: BioMAP Diversity Plus: LPS Assay for Interleukin-8 (IL8) Biomarker Activity (AID 2283078). Particulars: primary human HUVEC with PBMC; actives raise or lower the signal. The procedure, abridged: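 Human umbilical vein endothelial cells co-cultured with PBMC were stimulated with LPS; IL-8 levels were measured by ELISA 24 h after chemical dosing. Activity was fitted bidirectionally against DMSO as negative control and baseline.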

A short description of assay [7]: BSK_LPS_SRB: Viability Assessment in the BioMAP Diversity Plus: LPS Assay (AID 2283079).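 Also: total protein by sulforhodamine B absorbance as a cytotoxicity measure; measured one day after compound addition.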 The following applies: primary human HUVEC with PBMC. The procedure, abridged: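 Human umbilical vein endothelial cells co-cultured with PBMC (LPS system) were dosed for 24 h. Total protein was stained with 0.1% sulforhodamine B after 10% TCA fixation, read at 560 nm, and fitted bidirectionally against DMSO baseline.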

Read-out in assay [8]: Interleukin-1 alpha (IL1a), IL1A (gene 3552)
The assay can be described thus: BSK_LPS_IL1a: BioMAP Diversity Plus: LPS Assay for Interleukin-1 alpha (IL1a) Biomarker Activity (AID 2283080). Particulars: primary human HUVEC with PBMC; actives raise or lower the signal. The procedure, abridged:
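Human umbilical vein endothelial cells co-cultured with peripheral blood mononuclear cells were LPS-stimulated and exposed to test chemicals for 24 h. IL-1 alpha was quantified by ELISA, with bidirectional curve fitting against DMSO as the negative control and baseline.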

Read-out in assay [9]: Monocyte Chemoattractant Protein-1 (MCP1), CCL2 (gene 6347)
The assay can be described thus: BSK_LPS_MCP1: BioMAP Diversity Plus: LPS Assay for Monocyte Chemoattractant Protein-1 (MCP1) Biomarker Activity (AID 2283081).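 As to AC50: co-culture stimulated with LPS; secreted MCP-1 protein quantified by ELISA in culture supernatant.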 The following applies: primary human HUVEC with PBMC; actives raise or lower the signal. The procedure, abridged:
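HUVEC plus PBMC co-culture (human primary cells, LPS system) exposed to test chemical for 24 h; MCP-1 measured by ELISA. Bidirectional curve fitting against DMSO baseline; parallel SRB total-protein staining flags overt cytotoxicity.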

Assay [10] can be described thus: BSK_LPS_PGE2: BioMAP Diversity Plus: LPS Assay for Prostaglandin E2 (PGE2) Biomarker Activity (AID 2283082).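 As to AC50: secreted prostaglandin E2 measured by ELISA in LPS-stimulated co-culture.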 The following applies: primary human HUVEC with PBMC; actives raise or lower the signal. The procedure, abridged:
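PGE2 release measured by ELISA in an LPS-activated co-culture of human umbilical vein endothelial cells and peripheral blood mononuclear cells, read at 24 h post-dosing. DMSO served as baseline for bidirectional curve fitting.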

Read-out in assay [11]: Macrophage colony-stimulating factor (MCSF), CSF1 (gene 1435)
The experiment in a line: BSK_LPS_MCSF: BioMAP Diversity Plus: LPS Assay for Macrophage colony-stimulating factor (MCSF) Biomarker Activity (AID 2283083). The following applies: primary human HUVEC with PBMC; actives raise or lower the signal. The procedure, abridged: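 Human umbilical vein endothelial cells co-cultured with peripheral blood mononuclear cells were exposed to compound for 24 h. M-CSF levels were measured by ELISA, and bidirectional curve fitting used DMSO as the negative control and baseline.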

Read-out in assay [12]: Tissue Factor, F3 (gene 2152)
The assay can be described thus: BSK_LPS_TissueFactor: BioMAP Diversity Plus: LPS Assay for Tissue Factor Biomarker Activity (AID 2283084). The following applies: primary human HUVEC with PBMC; actives raise or lower the signal. The procedure, abridged: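 Human umbilical vein endothelial cells co-cultured with peripheral blood mononuclear cells were dosed and stimulated with LPS. Cell-surface CD142 was quantified by ELISA at 24 h. Activity was fitted bidirectionally against DMSO baseline.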

Read-out in assay [13]: Tumor necrosis factor (Homo sapiens) (UniProt P01375)
The assay can be described thus: BSK_LPS_TNFa: BioMAP Diversity Plus: LPS Assay for Tumour Necrosis Factor alpha (TNFa) Biomarker Activity (AID 2283085).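 As to AC50: TNFa protein level quantified by ELISA in the co-culture.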 Particulars: primary human HUVEC with PBMC; actives raise or lower the signal. The procedure, abridged: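 TNFa was quantified by ELISA in LPS-activated co-cultures of human endothelial cells and PBMC, 24 h post-dosing. Both increases and decreases versus DMSO were fitted.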

Read-out in assay [14]: Vascular cell adhesion molecule 1 (VCAM1), VCAM1 (gene 7412)
The assay can be described thus: BSK_LPS_VCAM1: BioMAP Diversity Plus: LPS Assay for Vascular cell adhesion molecule 1 (VCAM1) Biomarker Activity (AID 2283086). The following applies: primary human HUVEC with PBMC; actives raise or lower the signal. The procedure, abridged: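 VCAM-1 quantified by ELISA in an LPS-activated co-culture of human endothelial cells and peripheral blood mononuclear cells, read 24 h post-treatment. Fitted in both directions versus DMSO; parallel SRB staining flags overt cytotoxicity.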

Read-out in assay [15]: CD38, CD38 (gene 952)
The assay can be described thus: BSK_SAg_CD38: BioMAP Diversity Plus: SAg Assay for CD38 Biomarker Activity (AID 2283087). The following applies: primary human HUVEC with PBMC; actives raise or lower the signal. The procedure, abridged: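 CD38 quantified by ELISA (fluorescence) in a superantigen-activated endothelial cell–PBMC co-culture at 24 h post-dose. Activity fitted in both directions relative to DMSO; parallel SRB and Alamar Blue cytotoxicity read-outs.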

Read-out in assay [16]: CD69, CD69 (gene 969)
The assay can be described thus: BSK_SAg_CD69: BioMAP Diversity Plus: SAg Assay for CD69 Biomarker Activity (AID 2283089).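 As to AC50: cell surface CD69 protein quantified by ELISA with fluorescence detection.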 Particulars: primary human HUVEC with PBMC; actives raise or lower the signal. The procedure, abridged:
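Primary human vascular co-culture (umbilical vein endothelium with peripheral blood mononuclear cells) exposed to test chemical for 24 h. CD69 levels quantified by fluorescence ELISA; DMSO served as negative control for bidirectional fitting.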

Read-out in assay [17]: Monocyte Chemoattractant Protein-1 (MCP1), CCL2 (gene 6347)
The assay can be described thus: BSK_SAg_MCP1: BioMAP Diversity Plus: SAg Assay for Monocyte Chemoattractant Protein-1 (MCP1) Biomarker Activity (AID 2283090). Particulars: primary human HUVEC with PBMC; actives raise or lower the signal. The procedure, abridged: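 Values derive from bidirectional fitting of ELISA-measured MCP1 against DMSO controls. Readings were taken 24 h after dosing human vascular endothelial cells co-cultured with peripheral blood mononuclear cells under superantigen stimulation.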

Read-out in assay [18]: CD40, CD40 (gene 958)
The experiment in a line: BSK_LPS_CD40: BioMAP Diversity Plus: LPS Assay for CD40 Biomarker Activity (AID 2283076). Particulars: primary human HUVEC with PBMC; actives raise or lower the signal. The procedure, abridged: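 Primary human umbilical vein endothelial cells co-cultured with peripheral blood mononuclear cells, LPS-stimulated, were dosed with chemical and read 24 h later. CD40 levels were measured by ELISA and fitted bidirectionally against DMSO as negative control and baseline.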

Read-out in assay [19]: CD40, CD40 (gene 958)
The experiment in a line: BSK_SAg_CD40: BioMAP Diversity Plus: SAg Assay for CD40 Biomarker Activity (AID 2283088). The following applies: primary human HUVEC with PBMC; actives raise or lower the signal. The procedure, abridged:
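Human umbilical vein endothelial cells co-cultured with PBMC; CD40 levels measured by ELISA with fluorescence read-out 24 h after chemical dosing. Gain or loss of signal fitted bidirectionally against DMSO baseline.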

Sequence of Tumor necrosis factor (Homo sapiens) (P01375 whole entry, looked up): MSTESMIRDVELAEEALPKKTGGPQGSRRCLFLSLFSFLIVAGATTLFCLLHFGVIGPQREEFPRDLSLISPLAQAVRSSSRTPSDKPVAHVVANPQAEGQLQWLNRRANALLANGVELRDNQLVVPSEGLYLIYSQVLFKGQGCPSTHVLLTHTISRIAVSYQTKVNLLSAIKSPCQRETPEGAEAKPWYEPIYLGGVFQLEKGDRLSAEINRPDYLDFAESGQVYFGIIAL
Sequence of E-selectin (Homo sapiens) (P16581 whole entry, looked up): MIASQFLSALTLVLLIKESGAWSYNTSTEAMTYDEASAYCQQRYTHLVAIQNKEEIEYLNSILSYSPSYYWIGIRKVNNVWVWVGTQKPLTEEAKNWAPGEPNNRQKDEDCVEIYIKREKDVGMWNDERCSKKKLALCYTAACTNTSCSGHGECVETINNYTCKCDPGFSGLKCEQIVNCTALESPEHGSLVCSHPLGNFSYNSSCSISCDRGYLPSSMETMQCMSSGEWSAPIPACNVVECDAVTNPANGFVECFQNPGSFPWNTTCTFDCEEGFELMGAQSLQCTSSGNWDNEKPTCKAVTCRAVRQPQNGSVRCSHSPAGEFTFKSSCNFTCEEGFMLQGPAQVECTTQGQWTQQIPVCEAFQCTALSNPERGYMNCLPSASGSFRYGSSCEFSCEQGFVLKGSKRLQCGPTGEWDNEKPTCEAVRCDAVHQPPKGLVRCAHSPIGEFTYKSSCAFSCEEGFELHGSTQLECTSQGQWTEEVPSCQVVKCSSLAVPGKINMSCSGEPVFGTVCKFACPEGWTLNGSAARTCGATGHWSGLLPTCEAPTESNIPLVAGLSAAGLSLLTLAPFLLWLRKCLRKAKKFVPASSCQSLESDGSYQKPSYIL

As to `S=C1NCCN1`, the outcome in [1], in [2], in [3], in [4], in assay [5] and in assay [6] was inactive. In addition, the outcome in assay [7], in assay [8], in assay [9], in assay [10], in [11] and in [12] was inactive. In addition, the result in assay [13], in [14], in [15], in assay [16] and in assay [17] was inactive.
One may read the AC50 as the concentration giving half of the maximal activity seen. For the compound `CC(COc1ccc(Oc2ccccc2)cc1)Oc1ccccn1` (configuration not stated), the result in [1], in assay [2], in assay [3], in [4], in assay [5] and in [6] was inactive. The outcome in [7], in assay [8], in assay [9], in [11], in [12] and in assay [13] was inactive. The outcome in [15], in assay [19] and in assay [17] was inactive. Also, the AC50 in assay [18] was 20 µM (active); in assay [10] it was 3.97 µM (active); in [14], 0.843 µM (active).
For `CCC(CC)Nc1c([N+](=O)[O-])cc(C)c(C)c1[N+](=O)[O-]`, the outcome in assay [1], in assay [2], in assay [4], in assay [10] and in assay [12] was inactive. Moreover, the AC50 in assay [3] is 8.34 µM (active); in assay [5], 16.8 µM (active); in [6], 18 µM (active); in assay [7] it was 20 µM (active); in [8] it was 36.1 µM (active); in [9], 20 µM (active). Moreover, the AC50 is 18.9 µM (active) in assay [11]; 26.4 µM (active) in assay [13]; 15 µM (active) in assay [14]; 28.5 µM (active) in assay [15]; 20 µM (active) in [16]; 29.1 µM (active) in [17].
For the compound `CC(=NC#N)N(C)Cc1ccc(Cl)nc1`, the outcome in assay [1], in [2], in assay [3], in assay [4], in assay [5] and in assay [6] was inactive. The outcome in assay [7], in assay [8], in assay [9], in assay [10], in [11] and in assay [12] was inactive. The outcome in assay [13], in assay [14], in assay [15], in assay [19], in [16] and in assay [17] was inactive.
In the case of `CN(C)[C@@H]1C(=O)C(C(N)=O)=C(O)[C@@]2(O)C(=O)C3=C(O)c4c(O)cccc4[C@@](C)(O)[C@H]3[C@H](O)[C@@H]12`, the outcome in assay [1], in assay [2], in assay [3], in assay [4], in [5] and in assay [6] was inactive. In addition, the outcome in assay [7], in assay [8], in [9], in assay [10], in assay [11] and in [12] was inactive. Further, the result in assay [13], in assay [14], in assay [15] and in [17] was inactive. In addition, in assay [13], the AC50 is 14.7 µM (active).
For the compound `COP(=O)(OC)OC(Br)C(Cl)(Cl)Br` (configuration not stated), the AC50 in [1] is 32.3 µM (active); in [2], 31.1 µM (active); in [3], 30.4 µM (active); in [4], 36.9 µM (active); in assay [5] it was 32.3 µM (active); in [6], 30.8 µM (active). Also, the AC50 is 26 µM (active) in assay [7]; 32.3 µM (active) in assay [8]; 36.5 µM (active) in assay [9]; 28.5 µM (active) in assay [11]; 15.2 µM (active) in assay [12]; 28.9 µM (active) in assay [13]. Moreover, the AC50 in [14] is 26.4 µM (active); in [15] it was 31.5 µM (active). Further, the result in assay [10] was inactive.

The record behind these values is PubChem BioAssay (EPA / NIEHS).
